Assay results as given in PubChem BioAssay.
Activity calls are given as the source filed them.

Tests used:
[1] = test system: Plasmodium falciparum Sir2 (PF13_0152, Sir2A); assay: pfSir2 binders on small-molecule microarrays, primary screen, biochemical, small-molecule microarray, 635 nm fluorescence (AID 1098); conditions: small-molecule microarray binding, fluorescence 635 nm; higher = more signal;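 further: score merges spot fluorescence intensity with its signal-to-noise ratio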
[2] = small-molecule microarray binders of probe aDKK1, primary screen, biochemical, biotinylated probe, 635/667 nm fluorescence (AID 1099); conditions: higher = more signal;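 further: score merges 667nm spot fluorescence with signal to noise across triplicate slides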
[3] = small-molecule microarray binders of probe aCHRDL2, primary screen, biochemical, biotinylated probe, 635/667 nm fluorescence (AID 1100); conditions: higher = more signal
[4] = splicing luciferase reporter signal modulators, primary screen, spliceosome inhibition project, cell-based, HEK293, splice +/- reporter (AID 1101); conditions: luminescence, 24 h, higher = more signal, called active from +8 up or from −8 down;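 further: HEK293 cells carrying a splicing-competent luciferase reporter gene; test concentration not given here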
[5] = molecular target: Fibroblast growth factor 10 (Homo sapiens) (UniProt O15520); assay: FGF10 binders on small-molecule microarrays, primary screen, biochemical, small-molecule microarray, 635 nm fluorescence (AID 1102); conditions: FGF10 binding, fluorescence 635 nm, higher = more signal
[6] = test system: glycogen synthase kinase-3 (GSK3A per assay name; protocol says GSK3B); assay: GSK3 binders on small-molecule microarrays, primary screen, biochemical, small-molecule microarray, 635 nm fluorescence, GSK3A (AID 1103); conditions: small-molecule microarray binding, fluorescence 635 nm; higher = more signal; further: the record names both GSK3A and GSK3B
[7] = molecular target: Epidermal growth factor receptor (Homo sapiens) (UniProt P00533); assay: EGFR binders on small-molecule microarrays, primary screen, biochemical, small-molecule microarray, 635 nm fluorescence (AID 1104); conditions: EGFR binding, higher = more signal;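 further: score merges 667 nm emission intensity with spot signal to noise over triplicate slides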
[8] = molecular target: Follistatin-related protein 3 (Homo sapiens) (UniProt O95633); assay: FSTL3 binders on small-molecule microarrays, primary screen, biochemical, small-molecule microarray, 635 nm fluorescence (AID 1105); conditions: FSTL3 binding, higher = more signal;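 further: score merges emission near 667 nm and signal to noise per printed spot across three slides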
[9] = molecular target: Dickkopf-related protein 1 (Homo sapiens) (UniProt O94907); assay: DKK1 binders on small-molecule microarrays, primary screen, biochemical, small-molecule microarray, 635 nm fluorescence scan (AID 1106); conditions: DKK1 binding, higher = more signal;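 further: score merges emission near 667 nm with signal to noise over three replicate slides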
[10] = test system: Inhibin beta A chain (activin A); assay: INHBA (activin A) binders on microarrays, primary screen, biochemical, small-molecule microarray, 635 nm fluorescence scan (AID 1107); conditions: small-molecule microarray binding, higher = more signal;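 further: mouse activin A protein probed at 4.33 µg/mL on printed slides; score merges bound-protein fluorescence near 667 nm with spot signal-to-noise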
[11] = test system: Human papillomavirus type 1a protein E7 (residues 44-93); assay: HPV1a E7 fragment binders on microarrays, primary screen, biochemical, small-molecule microarray, residues 44-93, 635 nm fluorescence (AID 1108); conditions: small-molecule microarray binding, fluorescence 635 nm; higher = more signal;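 further: E7 fragment applied at 1 µg/mL in TBST for 1 h at 4 C; score combines spot fluorescence with its signal to noise ratio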
[12] = modulators of HCV replicon luciferase signal, primary screen, HCV replication inhibitor project, Huh7 cells, luciferase reporter (AID 1109); conditions: 48 h, higher = more signal;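 further: huh7 hepatoma cells harbouring a luciferase neomycin HCV replicon reporter; luciferase luminescence as measure of HCV replicon replication; test concentration not given here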
[13] = molecular target: Left-right determination factor 2 (Homo sapiens) (UniProt O00292); assay: LEFTY2 binders on small-molecule microarrays, primary screen, biochemical, small-molecule microarray, 635 nm fluorescence scan (AID 1110); conditions: LEFTY2 binding, higher = more signal
[14] = molecular target: Calmodulin-1 (Homo sapiens) (UniProt P0DP23); assay: CALM1 binders on microarrays, EGTA buffer, profiling panel, biochemical, small-molecule microarray, Cy5-labelled CALM1 (AID 1111); conditions: Cy5-CALM1 binding fluorescence, higher = more signal;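 further: labelled calmodulin applied in Tris saline Tween buffer holding calcium plus EGTA and DTT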
[15] = molecular target: Calmodulin-1 (Homo sapiens) (UniProt P0DP23); assay: calcium-bound CALM1 binders on microarrays, profiling panel, artefact control for SMM control-protein annotation, biochemical, small-molecule microarray, Cy5-labelled CALM1, plus calcium (AID 1112); conditions: Cy5-CALM1 binding fluorescence, higher = more signal;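 further: score merges spot fluorescence with signal to noise from triplicate slides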
[16] = small-molecule microarray binders of probe aWnt5a, primary screen, biochemical, biotinylated probe, 635/667 nm fluorescence (AID 1113); conditions: higher = more signal;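 further: score merges 667 nm fluorescence intensity with signal-to-noise per printed feature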
[17] = small-molecule microarray binders of probe aShh, primary screen, biochemical, biotinylated probe, 635/667 nm fluorescence (AID 1114); conditions: higher = more signal;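 further: probe is biotin-labelled aShh protein from a stem cell growth factor screen; measures binding of labelled protein to compounds printed on the slide; score merges feature fluorescence at 667 nm with signal-to-noise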
[18] = small-molecule microarray binders of probe aNog, primary screen, biochemical, biotinylated probe, 635/667 nm fluorescence (AID 1115); conditions: higher = more signal;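 further: probe is biotinylated aNog protein used at 0.15 µg/mL for 1 h at 4 C; z-score combines 667 nm fluorescence of each spot with its signal to noise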
[19] = molecular target: Torsin-1A-interacting protein 1 (Homo sapiens) (UniProt Q5JTV8); assay: LAP1 binders from COS7 cell lysate, primary screen, small-molecule microarray, 635/667 nm fluorescence (AID 1116); conditions: COS7-hLAP1 lysate binding, 635 nm fluorescence, higher = more signal
[20] = molecular target: Alpha-bungarotoxin (Bungarus multicinctus) (UniProt P60615); assay: alpha-bungarotoxin binders on microarray, profiling panel, artefact control for SMM control protein annotation, biochemical, small-molecule microarray, Alexa647 label, 635/667 nm fluorescence (AID 1117); conditions: alpha-BTX-A647 binding fluorescence, higher = more signal
Sequence of Alpha-bungarotoxin (Bungarus multicinctus) (P60615 whole entry, looked up): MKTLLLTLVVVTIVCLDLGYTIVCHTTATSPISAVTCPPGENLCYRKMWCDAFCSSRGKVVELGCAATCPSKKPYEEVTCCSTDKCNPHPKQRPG

Sequence of Torsin-1A-interacting protein 1 (Homo sapiens) (Q5JTV8 whole entry, looked up): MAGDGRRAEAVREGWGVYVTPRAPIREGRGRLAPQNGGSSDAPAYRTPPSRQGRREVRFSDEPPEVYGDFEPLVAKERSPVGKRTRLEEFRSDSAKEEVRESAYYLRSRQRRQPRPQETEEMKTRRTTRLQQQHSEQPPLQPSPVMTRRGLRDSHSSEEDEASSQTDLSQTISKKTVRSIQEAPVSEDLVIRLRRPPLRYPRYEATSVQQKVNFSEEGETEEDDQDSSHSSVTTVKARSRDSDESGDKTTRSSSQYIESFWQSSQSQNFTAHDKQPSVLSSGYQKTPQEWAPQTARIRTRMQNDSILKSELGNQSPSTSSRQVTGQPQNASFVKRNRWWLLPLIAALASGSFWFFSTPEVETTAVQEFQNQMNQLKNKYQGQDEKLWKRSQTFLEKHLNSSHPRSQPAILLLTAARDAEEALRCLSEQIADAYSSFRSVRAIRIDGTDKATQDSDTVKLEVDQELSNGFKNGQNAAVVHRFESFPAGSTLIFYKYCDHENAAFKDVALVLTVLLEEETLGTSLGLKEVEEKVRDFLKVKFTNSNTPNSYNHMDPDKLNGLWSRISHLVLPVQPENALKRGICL
Sequence of Follistatin-related protein 3 (Homo sapiens) (O95633 whole entry, looked up): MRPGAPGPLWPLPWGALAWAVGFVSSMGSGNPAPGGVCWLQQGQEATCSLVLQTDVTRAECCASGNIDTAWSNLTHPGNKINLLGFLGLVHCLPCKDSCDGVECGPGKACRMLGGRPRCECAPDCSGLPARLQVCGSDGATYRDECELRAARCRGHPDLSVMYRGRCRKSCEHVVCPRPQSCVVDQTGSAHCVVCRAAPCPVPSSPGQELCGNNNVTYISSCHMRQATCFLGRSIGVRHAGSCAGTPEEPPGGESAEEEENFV
Sequence of Dickkopf-related protein 1 (Homo sapiens) (O94907 whole entry, looked up): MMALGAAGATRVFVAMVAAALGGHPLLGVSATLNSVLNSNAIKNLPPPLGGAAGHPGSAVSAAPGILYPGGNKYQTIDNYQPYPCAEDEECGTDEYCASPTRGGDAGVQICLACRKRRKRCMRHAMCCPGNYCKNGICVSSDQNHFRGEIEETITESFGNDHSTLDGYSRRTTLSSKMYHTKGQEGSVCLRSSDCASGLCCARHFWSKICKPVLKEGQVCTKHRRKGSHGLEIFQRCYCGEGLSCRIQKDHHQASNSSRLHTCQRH
Sequence of Fibroblast growth factor 10 (Homo sapiens) (O15520 whole entry, looked up): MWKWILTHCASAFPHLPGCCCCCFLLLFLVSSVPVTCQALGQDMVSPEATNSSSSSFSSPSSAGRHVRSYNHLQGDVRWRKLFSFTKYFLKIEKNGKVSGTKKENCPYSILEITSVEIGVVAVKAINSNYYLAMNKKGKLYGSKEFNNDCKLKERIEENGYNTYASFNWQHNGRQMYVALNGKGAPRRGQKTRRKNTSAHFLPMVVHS
Sequence of Epidermal growth factor receptor (Homo sapiens) (P00533 whole entry, looked up): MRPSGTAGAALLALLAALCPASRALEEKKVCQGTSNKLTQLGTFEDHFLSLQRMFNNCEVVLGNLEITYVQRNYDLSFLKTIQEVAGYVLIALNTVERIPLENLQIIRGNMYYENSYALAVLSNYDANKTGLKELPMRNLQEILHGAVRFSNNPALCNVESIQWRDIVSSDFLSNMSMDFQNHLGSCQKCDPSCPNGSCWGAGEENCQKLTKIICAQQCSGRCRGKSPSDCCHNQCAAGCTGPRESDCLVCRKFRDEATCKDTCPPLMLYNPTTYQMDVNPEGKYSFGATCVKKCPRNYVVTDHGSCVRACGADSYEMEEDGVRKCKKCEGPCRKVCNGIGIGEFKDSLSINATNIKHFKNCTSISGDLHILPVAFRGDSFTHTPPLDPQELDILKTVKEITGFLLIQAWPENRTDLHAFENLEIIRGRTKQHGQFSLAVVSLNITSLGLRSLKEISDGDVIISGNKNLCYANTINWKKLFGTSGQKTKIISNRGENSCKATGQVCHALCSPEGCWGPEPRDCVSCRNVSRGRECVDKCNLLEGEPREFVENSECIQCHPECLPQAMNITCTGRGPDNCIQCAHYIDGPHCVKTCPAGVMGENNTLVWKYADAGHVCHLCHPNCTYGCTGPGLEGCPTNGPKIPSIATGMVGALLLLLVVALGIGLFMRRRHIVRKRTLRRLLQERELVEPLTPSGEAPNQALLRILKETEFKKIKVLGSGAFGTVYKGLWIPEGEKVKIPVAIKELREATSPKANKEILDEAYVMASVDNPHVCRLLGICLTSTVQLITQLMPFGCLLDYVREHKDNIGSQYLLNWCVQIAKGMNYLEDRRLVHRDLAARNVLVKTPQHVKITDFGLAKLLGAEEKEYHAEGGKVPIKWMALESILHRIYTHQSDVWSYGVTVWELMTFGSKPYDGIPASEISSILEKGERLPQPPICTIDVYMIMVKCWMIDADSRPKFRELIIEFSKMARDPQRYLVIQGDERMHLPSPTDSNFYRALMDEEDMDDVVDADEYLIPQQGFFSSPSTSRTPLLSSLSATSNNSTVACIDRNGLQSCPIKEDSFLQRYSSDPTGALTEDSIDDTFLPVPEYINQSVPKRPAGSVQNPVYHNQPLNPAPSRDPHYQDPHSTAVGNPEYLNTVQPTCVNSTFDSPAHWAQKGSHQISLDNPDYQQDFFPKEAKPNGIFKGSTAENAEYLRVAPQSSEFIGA
Sequence of Left-right determination factor 2 (Homo sapiens) (O00292 whole entry, looked up): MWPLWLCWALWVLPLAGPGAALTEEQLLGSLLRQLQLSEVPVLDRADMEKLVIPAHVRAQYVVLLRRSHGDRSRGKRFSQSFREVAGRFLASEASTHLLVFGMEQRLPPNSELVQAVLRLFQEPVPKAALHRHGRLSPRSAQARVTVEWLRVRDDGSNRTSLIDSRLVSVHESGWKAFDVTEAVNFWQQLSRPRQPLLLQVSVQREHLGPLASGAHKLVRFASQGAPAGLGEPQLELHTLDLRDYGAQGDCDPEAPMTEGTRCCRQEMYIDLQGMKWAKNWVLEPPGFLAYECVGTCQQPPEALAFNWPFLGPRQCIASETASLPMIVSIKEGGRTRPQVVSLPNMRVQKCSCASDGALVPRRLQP

SMILES	composite z-score [1]	composite z-score [2]	composite z-score [3]	z-score [4]	composite z-score [5]	composite z-score [6]	composite z-score [7]	composite z-score [8]	composite z-score [9]	composite z-score [10]	composite z-score [11]	z-score [12]	composite z-score [13]	composite z-score [14]	composite z-score [15]	composite z-score [16]	composite z-score [17]	composite z-score [18]	composite z-score [19]	composite z-score [20]
CCOC(=O)C1=CC[C@@H](c2ccccc2)N(S(=O)(=O)c2ccc(C)cc2)[C@H]1c1ccccc1I	0.88	0.655	1.13	-0.0553 (inactive)	0.619	0.698	0.467	0.806	0.254	0.471	0.77	-0.839	0.316	1.82	0.944	-0.0195	-0.0769	-0.327	0.911	1.19
CC(C)=CCCC(C)=CC(O)C1C=CC2C(=O)NC(=O)C2N1Nc1ccccn1 (stereo not given)	1.52	0.0536	-0.319	-0.121 (inactive)	1.46	1.29	1.68	1.55	1.76	1.6	1.13	-0.156	1.45	-0.188	-1.15	0.176	-0.153	-0.0116	1	1.2
CN(C)CCCNC(=O)[C@@]1(C)c2ccccc2C(=O)N(Cc2ccc(OC(F)(F)F)cc2)[C@H]1c1ccc(CO)cc1	1.33	-0.0469	0.63	0.399 (inactive)	-0.365	-0.417	-0.786	-0.811	-0.912	0.462	0.0228	-2.26	-1.01	-0.415	0.522	-0.115	-0.0978	0.738	1.76	1.5
C=C1C(=O)C=C2CN(C(=O)c3ccccc3)[C@@](Cc3ccc(OC)cc3)(C(=O)OC)[C@@H]12	1.14	1.18	1.18	-2.15 (inactive)	1.38	0.681	0.369	1.37	-0.399	0.516	1.43	-2.72	-0.135	2.16	0.311	0.164	0.232	2.04	1.04	1.2
CN(C)CCCCNC(=O)[C@H]1C[C@H]2C(=O)N3CCC[C@H]3C(=O)N2[C@H]1c1cccc(OCCO)c1	1.67	0.0092	0.833	-0.0803 (inactive)	0.425	0.676	-0.497	-0.0327	-0.0023	0.0098	1.4	-0.0955	-0.35	0.915	0.836	-0.144	0.134	1.14	0.495	1.43
CN(C)CCCNC(=O)[C@@H]1c2ccccc2C(=O)N(Cc2ccccc2C(F)(F)F)[C@H]1c1ccc(CO)cc1	-0.722	0.908	0.706	0.0896 (inactive)	-0.728	0.355	-0.899	-0.58	-0.759	0.764	-0.242	-1.68	-1.42	-0.206	-0.263	-0.1	-0.138	-0.163	0.689	0.542
CCOC(=O)C1=C[C@@H](C(C)(C)C)N(S(=O)(=O)c2ccc(C)cc2)[C@H]1c1ccc(C#N)cc1	0.895	0.328	0.113	-0.385 (inactive)	0.933	1.11	0.658	1.09	0.512	0.712	1.41	-2.04	0.282	1.37	0.226	0.055	-0.154	0.618	0.918	1.09
[N-]=[N+]=NCc1ccccc1[C@@H]1OC(c2ccc(OCCCO)cc2)=N[C@]1(Cc1ccccc1N=[N+]=[N-])C(=O)O	1.45	1.35	1.11	-1.48 (inactive)	1.15	1.26	0.268	1.03	-0.075	0.848	0.98	-0.909	-0.0061	1.4	0.774	0.496	0.541	1.7	0.697	1.55
COC(=O)[C@@]1(Cc2ccc(OC)cc2)[C@H]2c3cc(C(=O)N(C)C)[nH]c3C[C@H]2CN1C(=O)c1ccccc1	1.03	0.416	0.564	0.569 (inactive)	1.12	-0.54	-0.144	-0.273	-0.465	0.0999	-0.65	-0.536	-0.228	-0.0912	-0.242	-0.176	0.128	0.516	-0.223	0.0334
CCCNC(=O)[C@@]1(Sc2ccc(C)cc2)CC(=O)N(Cc2ccccc2Cl)[C@@H]1c1ccc(CO)cc1I	0.958	0.147	0.864	-0.766 (inactive)	-0.87	-0.51	-1.49	-1.14	-1.54	0.472	0.135	-2.17	-1.4	0.284	0.321	-0.129	-0.132	1.91	-0.0631	0.461
COC(=O)C(CC#Cc1ccc2c(c1)[C@]1(C(=O)N2)[C@H](C(=O)N2CCc3cc(OC)c(OC)cc3C2)[C@H]2C(=O)O[C@H](c3ccccc3)[C@H](c3ccccc3)N2[C@@H]1c1ccccc1OCCO)C(=O)OC	1.3	0.581	0.623	0.234 (inactive)	0.954	1.34	0.529	1.28	0.627	-0.592	-0.099	-2.09	0.815	1.02	-0.509	-0.0161	-0.0289	0.682	1.59	2.65
